Results: PubChem BioAssay
Activity calls are given as the source filed them.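 The calls were made as follows, unless noted: active = inhibition above 20% together with a positive visual image hit; inconclusive = visual image hit but inhibition not above 20%; inactive = no visual image hit.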

Key:
[1] = inhibitors of TNFa-induced NFkB p65 translocation, primary screen, imaging, HUVEC, MLSMR starter and 10KST1 sets (AID 438); details: HUVEC TNFa-induced p65 nuclear translocation; cell count: measured here: nuclei count (cytotoxicity indicator), at 2.08 µM; inhibition: at 2 µM, stronger effect = higher value, 0% TNFa-plus-vehicle, 100% no-TNFa wells;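 also: compound added about 3h40 before a 20 min TNFalpha stimulation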;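 as to inhibition: signal is the nuclear over cytoplasmic p65 intensity ratio per well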
[2] = reduction of polyQ htt aggregates in cells – imaging, exon1htt(103Q)mCFP cells, high-content imaging, primary screen (AID 483;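 active = visual image review flags a hit and inhibition of aggregation exceeds 20%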;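 also: compound exposure lasted 3 days before fixation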;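 as to nuclei count: percent of the per-plate median nuclei count of sample wells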); details: exon1htt(103Q)mCFP cell line, aggregate imaging, at 2 µM; inhibition of aggregation: stronger effect = higher value; nuclei count: measured here: cell count, toxicity
[3] = endothelial E-selectin expression blockers – imaging, HUVEC, immunofluorescence, MLSMR starter and 10KST1 sets, primary screen (AID 487;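 active = visually confirmed hit in the image check and inhibition above 20%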;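 as to inhibition: signal is fraction of cell area covered by stained E-selectin grains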;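 as to nuclei count: 100% = median nuclei count of all wells on the same plate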); details: HUVEC TNFalpha-induced E-selectin immunofluorescence imaging, at 2 µM; inhibition: stronger effect = higher value; nuclei count: measured here: cell number, toxicity
[4] = molecular target: Voltage-gated potassium channel subunit beta-2 (Rattus norvegicus) (UniProt P62483); assay: inhibitors of rat Kvbeta2 reductase activity – biochemical, NADPH fluorescence, primary screen (AID 622;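 active = fluorescence slope higher than the sample average by over 3 SD, cut at about -0.22 in these data, passing the limit was not always enough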;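 also: slope of raw intensity against log time taken from 70 to 1610 s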); details: recombinant KvBeta, 4-cyanobenzaldehyde reduction, at 10 µM, stronger effect = higher value
[5] = molecular target: Voltage-gated potassium channel subunit beta-2 (Rattus norvegicus) (UniProt P62483); assay: enhancers of rat Kvbeta2 NADPH turnover – biochemical, NADPH fluorescence, primary screen (AID 623;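 active = NADPH fluorescence slope more negative than the mean of all samples by about 3 SD, 99.7% confidence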;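 also: fluorescence intensity change per second fitted from 20 to 320 s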); details: Recombinant KvBeta, NADPH fluorescence decrease slope, 10 min; at 10 µM; stronger effect = lower value
[6] = molecular target: Alpha-2C adrenergic receptor (Homo sapiens) (UniProt P18825); assay: compounds altering alpha2C-coupled GIRK flux – cell-based, HEK293 alpha2C/GIRK1/2, thallium flux, primary screen (AID 624;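 active = fluorescence slope after compound addition differing from the mean of all screened samples at 99.7% confidence, in either direction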;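 also: slope of fluorescence ratio to pre-addition baseline per second over 15 to 24 s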); details: thallium flux BTC fluorescence, at 10 µM, actives lie on both sides
[7] = blockers of RIG-like receptor reporter activation – cell-based, Sendai virus stimulus, luciferase, 10K MLSCN set, TLR/RLR signaling modifier project, primary screen (AID 602276;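 active = inhibition at or above 50% at 10 µM; inactive = inhibition below 50%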;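 also: firefly luciferase from ISG56 promoter only with Renilla not read in this screen; 0% = Sendai virus plus DMSO and 100% = medium plus DMSO without virus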); details: HEK293 RL24 IRF3 luciferase reporter, at 10 µM, stronger effect = higher value
[8] = TLR3 IRF3 reporter activation blockers – cell-based, poly I:C stimulus, luciferase, 10K MLSCN set, primary screen (AID 602277;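 active = inhibition of the reporter signal at or above 50%; inactive = inhibition below 50%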); details: HEK293-TLR3 RL24 IRF3 luciferase reporter, at 10 µM, stronger effect = higher value

Alpha-2C adrenergic receptor (Homo sapiens), sequence (P18825 whole entry, looked up): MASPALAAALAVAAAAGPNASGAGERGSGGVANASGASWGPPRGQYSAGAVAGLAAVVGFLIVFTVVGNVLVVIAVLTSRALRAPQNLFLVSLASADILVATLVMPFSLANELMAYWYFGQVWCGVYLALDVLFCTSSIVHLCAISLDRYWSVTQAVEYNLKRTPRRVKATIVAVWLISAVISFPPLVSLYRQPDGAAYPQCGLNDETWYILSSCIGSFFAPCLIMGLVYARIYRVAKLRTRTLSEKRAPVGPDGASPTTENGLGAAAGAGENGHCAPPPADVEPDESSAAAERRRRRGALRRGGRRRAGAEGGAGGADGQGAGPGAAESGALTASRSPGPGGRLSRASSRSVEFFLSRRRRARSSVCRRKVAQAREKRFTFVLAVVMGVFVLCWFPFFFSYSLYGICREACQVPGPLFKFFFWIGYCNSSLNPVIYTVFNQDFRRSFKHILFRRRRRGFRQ
Voltage-gated potassium channel subunit beta-2 (Rattus norvegicus), sequence (P62483 whole entry, looked up): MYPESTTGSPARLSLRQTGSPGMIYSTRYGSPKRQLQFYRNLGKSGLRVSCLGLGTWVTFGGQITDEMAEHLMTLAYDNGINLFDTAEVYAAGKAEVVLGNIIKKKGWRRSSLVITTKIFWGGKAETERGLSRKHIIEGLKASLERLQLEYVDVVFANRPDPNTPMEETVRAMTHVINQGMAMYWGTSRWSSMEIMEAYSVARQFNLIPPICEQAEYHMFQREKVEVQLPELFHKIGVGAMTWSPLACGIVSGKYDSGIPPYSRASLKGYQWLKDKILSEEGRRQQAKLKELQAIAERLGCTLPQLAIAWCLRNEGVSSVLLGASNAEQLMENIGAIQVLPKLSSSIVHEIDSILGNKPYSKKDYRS

SMILES	cell count [1]	inhibition [1]	inhibition of aggregation [2]	nuclei count [2] [%]	inhibition [3]	nuclei count [3] [%]	fluorescence slope [4]	NADPH fluorescence slope [5]	slope [6]	inhibition [7]	inhibition [8]
CS(=O)(=O)C1=C(O)C(=O)N(c2ccccc2)C1c1ccccc1 (stereo not drawn)	415	-6% (inactive)	-10.4% (inactive)	103	-41.9% (inactive)	132	-0.439 (inactive)	1.7e-05 (inactive)	0.00632 (inactive)	-1.92% (inactive)	26.4% (inactive)
COc1cccc(CNC(=O)Cn2c(=O)oc3ccccc32)c1OC	603	-4% (inactive)	2.6% (inactive)	59.7	-16.3% (inactive)	88.3	-0.53 (inactive)	-3.1e-05 (inactive)	0.00743 (inactive)	11.8% (inactive)	31% (inactive)
CCOc1cccc(C(=O)N2CCCCC2c2cccnc2)c1 (stereo not drawn)	269	-0.4% (inactive)	-24.6% (inactive)	95.1	-148% (inactive)	101	-0.526 (inactive)	-4.2e-05 (inactive)	0.00421 (inactive)	9.72% (inactive)	19.7% (inactive)
CCC1CCCCN1C(=O)CSc1nnc(-c2ccc(OC)cc2)o1 (stereo not drawn)	599	-4.4% (inactive)	20.5% (inactive)	96.8	-27.4% (inactive)	113	-0.539 (inactive)	3e-05 (inactive)	0.0067 (inactive)	-5.53% (inactive)	-21.5% (inactive)
O=C(Nc1cccc(-c2nnc(-c3ccccc3)o2)c1)C1CCCCC1	666	-2.8% (inactive)	-15.1% (inactive)	109	-21.3% (inactive)	116	-0.589 (inactive)	-1.7e-05 (inactive)	0.00531 (inactive)	-20.4% (inactive)	-62.4% (inactive)
CCCCCOc1ccc(C2NC(=O)NC2=O)cc1 (stereo not drawn)	804	-5.5% (inactive)	-5.5% (inactive)	107	-50.9% (inactive)	121	-0.561 (inactive)	-4.1e-05 (inactive)	0.00708 (inactive)	-12.1% (inactive)	-2.6% (inactive)
Cc1ccc(-c2noc(CCC(=O)NCCc3ccccc3Cl)n2)cc1	287	-1.2% (inactive)	19.9% (inactive)	91	5.2% (inactive)	88.4	-0.409 (inactive)	-3.6e-05 (inactive)	0.00258 (inactive)	10.3% (inactive)	21.8% (inactive)
COc1cccc(-n2c(SC3CCOC3=O)nc3ccccc3c2=O)c1 (stereo not drawn)	387	2.4% (inactive)	-18% (inactive)	101	7.5% (inactive)	108	-0.435 (inactive)	-5.4e-06 (inactive)	0.00493 (inactive)	2.92% (inactive)	18.7% (inactive)
Cc1oc(-c2ccccc2F)nc1CS(=O)(=O)CC(=O)NCc1ccco1	753	-1.1% (inactive)	4.5% (inactive)	102	-29.4% (inactive)	107	-0.539 (inactive)	-1.9e-05 (inactive)	0.00692 (inactive)	0.0639% (inactive)	22.5% (inactive)
C=CCSc1nnc(NC(=O)c2ccc(S(=O)(=O)NCC3CCCO3)cc2)s1 (stereo not drawn)	245	5.1% (inactive)	-8.6% (inactive)	88.4	-146% (inactive)	114	-0.496 (inactive)	-4.8e-05 (inactive)	0.00603 (inactive)	4.11% (inactive)	11% (inactive)
Cc1cc(C(=O)Nc2cccnc2)no1	543	-10.1% (inactive)	-9.5% (inactive)	116	-133% (inactive)	112	-0.35 (inactive)	-5.2e-05 (inactive)	0.0058 (inactive)	-17% (inactive)	-20.9% (inactive)
CNC(=O)CSc1nnc(-c2ccc(S(=O)(=O)N3CCCC3)cc2)n1-c1cccc(C)c1C	643	-2.4% (inactive)	-15.2% (inactive)	108	-87.7% (inactive)	106	-0.458 (inactive)	-4.2e-05 (inactive)	0.00667 (inactive)	12.2% (inactive)	33.2% (inactive)
O=C(O)CCn1c(=O)c2ccccc2c2ccccc2c1=O	557	1% (inactive)	-13.6% (inactive)	118	10.2% (inactive)	101	-0.537 (inactive)	7e-06 (inactive)	0.00528 (inactive)	-4.94% (inactive)	-9.95% (inactive)
Cc1cc(NC(=O)Cc2cn3ccsc3n2)n(-c2ccccc2)n1	823	-16.9% (inactive)	-16.8% (inactive)	104	-23.9% (inactive)	106	-0.308 (inactive)	-1.7e-07 (inactive)	0.00558 (inactive)	5.91% (inactive)	5.15% (inactive)
COc1ccccc1C(=O)N1CCN=C1SCc1cccnc1	266	-0.3% (inactive)	-22.1% (inactive)	103	0.7% (inactive)	97.2	-0.595 (inactive)	-3.9e-05 (inactive)	0.00599 (inactive)	-7.45% (inactive)	6.88% (inactive)
CCCn1c(C)cc(C(=O)COc2ncnc3sccc23)c1C	312	2.9% (inactive)	11.2% (inactive)	65.8	-66.8% (inactive)	115	-0.556 (inactive)	2.3e-05 (inactive)	0.00512 (inactive)	-64% (inactive)	-108% (inactive)
N#Cc1cc2ccccc2nc1SCC(=O)Nc1ccccc1N1CCOCC1	448	13.7% (inactive)	8.2% (inactive)	100	-12.8% (inactive)	106	-0.481 (inactive)	-2.6e-05 (inactive)	0.00662 (inactive)	9.6% (inactive)	9.63% (inactive)
COCC(=O)N(c1ccc(C(C)C)cc1)C1C=CS(=O)(=O)C1 (stereo not drawn)	691	-23.8% (inactive)	20.8% (inactive)	129	-55.5% (inactive)	103	-0.314 (inactive)	-7.6e-06 (inactive)	0.00672 (inactive)	7.64% (inactive)	28.1% (inactive)
Cc1ccccc1NC(=O)CN1CCC(NC(=O)Nc2ccccc2)CC1	516	-1.9% (inactive)	25.9% (inactive)	68	-121% (inactive)	93	-0.292 (inactive)	-4.8e-05 (inactive)	0.00566 (inactive)	9.37% (inactive)	9.34% (inactive)
Cc1cc2n(n1)C(c1ccccc1)Nc1ccccc1-2 (stereo not drawn)	410	-1.3% (inactive)	-2.5% (inactive)	101	-13.2% (inactive)	119	-0.512 (inactive)	-3.7e-05 (inactive)	0.00459 (inactive)	-11.9% (inactive)	-26.7% (inactive)
N#CCOc1nc(N2CCOCC2)nc(N2CCOCC2)n1	552	-30.6% (inactive)	3% (inactive)	76.6	-10.4% (inactive)	100	-0.287 (inactive)	-4.5e-05 (inactive)	0.00534 (inactive)	10.5% (inactive)	18.6% (inactive)
Cc1ccccc1NC(=O)Cc1nnc(SCC(=O)N2CCN(c3ccccc3)CC2)n1C	483	-5.3% (inactive)	2.3% (inactive)	99.9	8.9% (inactive)	131	-0.402 (inactive)	-5.5e-05 (inactive)	0.00281 (inactive)	11.9% (inactive)	29.5% (inactive)
COc1ccc(C(=O)Nn2c(C3CCC3)nc3ccccc3c2=O)c(OC)c1	657	-10.2% (inactive)	-14% (inactive)	111	14.7% (inactive)	129	-0.585 (inactive)	-7.6e-07 (inactive)	0.00893 (inactive)	-0.704% (inactive)	5.08% (inactive)
NC(=O)NC(=O)CSc1cccc(C(F)(F)F)c1	570	-10.9% (inactive)	-3.2% (inactive)	101	-77.3% (inactive)	123	-0.51 (inactive)	-6.1e-05 (inactive)	0.00622 (inactive)	13.4% (inactive)	18.2% (inactive)
CN(Cc1ccccc1)C(=O)CNC(=O)Cn1cnc2ccccc2c1=O	773	1.1% (inactive)	-13.9% (inactive)	95.7	-18.9% (inactive)	111	-0.602 (inactive)	-2.5e-06 (inactive)	0.00729 (inactive)	4.6% (inactive)	10.1% (inactive)
CCOC(=O)C1CCCN(C(=O)c2cc3c(=O)n4cccc(C)c4nc3n2C)C1 (stereo not drawn)	218	-6% (inactive)	3.5% (inactive)	91.5	75.9% (active)	66.5	-0.467 (inactive)	-1.3e-05 (inactive)	0.00547 (inactive)	17.9% (inactive)	23.7% (inactive)
COc1ccc(Cc2noc(-c3ccc(C)cc3)n2)cc1	488	12.1% (inactive)	-0.3% (inactive)	104	-304% (inactive)	138	-0.366 (inactive)	3.7e-05 (inactive)	0.00509 (inactive)	-38% (inactive)	-135% (inactive)
COc1ccccc1-c1nc2n(n1)C(c1cccs1)C(C(=O)Nc1cccnc1)=C(C)N2 (stereo not drawn)	446	16.2% (inactive)	-15.2% (inactive)	57.9	7.4% (inactive)	98.9	-0.587 (inactive)	-3.8e-05 (inactive)	0.00515 (inactive)	-11.5% (inactive)	-7.18% (inactive)
